# Sampled rows, rich in hits. Any-hit rate of the full collection: about 3.3%.
# RE007 growth inh = qHTS Assay for Inhibitors of the HIV-1 protein Vpr. S. pombe RE007 Vpr strain, BacTiter-Glo ATP luminescence, 24 h. actives 0.21% (n = 360,000). AID 651644, 2012. Potency, µM (top dose mostly 92.2 µM), without a hit: top-dose activity change, negative = less growth, usual class: inhibitors; active = well fitted falling curve with a large enough effect; inconclusive = small, poorly fitted or top-dose-only effect; inactive = no such curve, though single readings can be large or run the other way; also: % is scaled to controls: 0 for no effect and ±100 for the full control effect; nearly all actives have a fitted effect of over 50% in size
#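 Fission yeast strain RE007, carrying one chromosomally integrated HIV-1 vpr copy, was seeded at OD 0.01 in PMG+AL medium with 23 nL pinned compound. After 24 h at 30 °C and 99% humidity, viability was read by BacTiter-Glo luminescence.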
# SARS PLP yeast = qHTS of Yeast-based Assay for SARS-CoV PLP; S. cerevisiae expressing SARS-CoV PLpro, growth rescue; actives 0.19% (n = 330,000); Potency, µM (highest dose often 32.9 µM), inactives show at the highest dose activity, positive = growth rescue, most hits filed as activators; AID 485353, 2010; calls by dose curve; also: 0% is about no effect; nearly all actives have a fitted effect of over 55% in size
# Sm TGR block = qHTS Assay for the Inhibitors of Schistosoma Mansoni Peroxiredoxins; Schistosoma mansoni thioredoxin glutathione reductase (TGR), Q962Y6; purified TGR, DTNB reduction, TNB absorbance 405 nm; Potency, µM (top dose mostly 114 µM), for inactives: top-dose activity change, negative = inhibition, most hits filed as inhibitors; actives 3% (n = 360,000); AID 485364, 2010; also: % is scaled to controls: 0 for no effect and ±100 for the full control effect; nearly all actives have a fitted effect of over 60% in size
#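 Kinetic colorimetric format: TGR-catalysed, NADPH-driven DTNB reduction monitored via TNB absorbance. Enzyme dispensed at 20 nM; compound exposure 15 min at room temperature before reaction start.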
# LmPK inh = qHTS Assay for Inhibitors of Leishmania Mexicana Pyruvate Kinase (LmPK) | Q27686 | purified LmPK, Kinase-Glo ATP luminescence, 1 h | Potency, µM (highest dose often 57.5 µM), inactives show at the highest dose activity change, negative = inhibition, actives largely listed as inhibitors | actives 0.37% (n = 290,000) | AID 1721, 2009; also: % is scaled to controls: 0 for no effect and ±100 for the full control effect
# Target sequence (Q27686 whole entry, looked up): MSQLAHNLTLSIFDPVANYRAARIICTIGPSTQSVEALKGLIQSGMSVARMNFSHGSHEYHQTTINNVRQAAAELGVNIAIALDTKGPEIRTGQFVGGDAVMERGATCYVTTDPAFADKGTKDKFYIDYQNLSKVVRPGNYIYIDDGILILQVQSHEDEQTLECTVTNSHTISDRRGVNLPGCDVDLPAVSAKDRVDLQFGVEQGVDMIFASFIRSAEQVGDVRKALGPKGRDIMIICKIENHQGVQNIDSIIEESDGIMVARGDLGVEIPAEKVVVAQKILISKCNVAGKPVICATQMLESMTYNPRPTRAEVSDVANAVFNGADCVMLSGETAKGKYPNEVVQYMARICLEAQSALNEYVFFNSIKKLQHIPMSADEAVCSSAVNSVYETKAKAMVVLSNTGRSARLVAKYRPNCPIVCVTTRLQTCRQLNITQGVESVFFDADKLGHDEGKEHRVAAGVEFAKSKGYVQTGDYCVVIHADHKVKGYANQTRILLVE
#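 Pyruvate kinase activity monitored as ATP production (luciferase luminescence). Conditions: 0.1 nM enzyme, 0.5 mM PEP, 0.1 mM ADP, 1 h, RT; normalized against uninhibited and no-enzyme wells.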
# NS1 inh = qHTS Assay for Inhibitors of Influenza NS1 Protein Function. Potency, µM (series often up to 46.1 µM), without a hit: top-dose activity, positive = more growth. actives 0.4% (n = 270,000); calls by dose curve; also: actives are rising curves; nearly all actives have a fitted effect of over 50% in size
#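 S. cerevisiae expressing influenza A NS1, grown in glucose, washed, then diluted 1:100 into pH 6.0 -URA galactose medium with 23 nl compound. Growth recovery read as OD600; NS1-free strain serves as control.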
# Tb PYK inh = qHTS of Trypanosoma Brucei Inhibitors. pyruvate kinase (Trypanosoma brucei), Q57TT1. TbPYK enzyme, Kinase-Glo Plus ATP luminescence, 45 min. Potency, µM (doses to about 76.8 µM), for inactives: top-dose activity, negative = inhibition, hits mostly inhibitors. actives 0.12% (n = 410,000). AID 624173, 2012; also: % is scaled to controls: 0 for no effect and ±100 for the full control effect; nearly all actives have a fitted effect of over 50% in size
#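 Screened from lowest to highest concentration, compounds were pinned into TbPYK/substrate mixtures, and ADP (130 uM final) was added. Plates sat at room temperature for 45 min prior to Kinase-Glo Plus detection by luminescence.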
# * hit, by the source's call; u = inconclusive; x = no result given; ! = not active in a repeat; [ ] = another dose, or the depositor's remark. Unless noted, calls follow the shape of the dose curve; as a rule, active = well fitted curve in the direction sought with a large enough effect; inconclusive = small, poorly fitted or top-dose-only effect, or another doubt; inactive = no such curve, though single readings can be large; an effect the other way counts as inactive or inconclusive. Potency is read from the fitted curve at half-maximal effect.
SMILES,RE007 growth inh,SARS PLP yeast,Sm TGR block,LmPK inh,NS1 inh,Tb PYK inh
Brc1ccc(-c2nn3c(-c4ccco4)nnc3s2)o1,-6.5%,-15.4%,8.91µM*,4.1%,-50.2%,-24.2%
O=C(Nc1ccc(NC(=S)NC(=O)c2cccs2)cc1)c1ccccc1,2.0%,-0.2%,13.5%,0.9%,17.4%,3.6%
O=S(=O)(O)O,x,x,x,x,x,2.9%
CCCOc1cc(N)ccc1C(=O)OCCN(CC)CC,-11.7%[18.4 µM],x,-6.5%,x,x,-3.7%
C=CCNC(=S)NC(=O)c1ccc(C)c(Br)c1,u,-2.7%,31.6µM*,0.2%,-35.2%,-4.7%
COc1cccc(NC(=O)CSc2nc3ccc(NC(=O)c4cccs4)cc3s2)c1,x,x,-0.4%,x,x,3.1%
Fc1cccc(NC(=S)Nc2ccc(Br)cc2)c1,7.2%,-20.9%,20µM*,-0.7%,-39.3%,4.4%
Oc1ccc(CNc2ccccc2F)c2cccnc12,-12.1%,u,0.112µM*,21.1%,-7.0%,-12.1%
COc1ccc(CNC(=O)C2CCNCC2)cc1,-4.8%,3.4%,44.7µM*,3.1%,5.8%,-3.9%
O=C(O)c1ccc(S(=O)(=O)c2ccc([N+](=O)[O-])cc2[N+](=O)[O-])cc1,-1.6%,0.8%,0.1µM*,0.9%,0.0%,1.8%
COc1ccc(CNC(=O)c2sc3nc4n(c(=O)c3c2C)CCCCC4)cc1,x,x,8.91µM*,x,x,-27.4%
S=c1nc(-c2nc(=S)[nH]c3c2CCCCCCCCCC3)c2c([nH]1)CCCCCCCCCC2,x,x,x,x,-5.0%,x
O=S(=O)(Nc1ccc(F)cc1F)c1ccc(-n2cccn2)cc1,x,x,0.2%,x,x,-1.3%
CCCCOc1ccc(C(=O)N2CCN(CCc3ccncc3)CC2)cc1,x,x,-24.4%,x,x,0.7%
O=C(CCSCc1ccccc1Cl)NCc1cccs1,39.8%,-1.8%,-3.3%,0.8%,x,-1.2%
CC(Oc1ccccc1)C(=O)NC1CCCCCCC1 (stereo unspecified),6.7%,-3.3%,3.4%,-7.3%,-12.8%,-1.8%
CO/N=C(/C(=O)N[C@@H]1C(=O)N2C(C(=O)O)=CCS[C@H]12)c1csc(N)n1,x,x,x,x,x,-6.6%
CC(C)c1ccc(S(=O)(=O)NCc2nc3cccnc3n2Cc2ccc(F)cc2)cc1,x,x,8.2%,x,x,-8.0%
CCOC(=O)c1cccc(NC(=O)N2Cc3ccccc3Oc3ncccc32)c1,x,x,16.0%,x,x,0.0%
COc1ccc2c(C(=O)CN3CCSCC3)c[nH]c2c1,-12.6%,0.0%,-22.9%,0.2%,2.9%,0.6%
CCOC(=O)CSC1=NC(=O)/C(=C\c2ccc(OC(C)=O)cc2)S1,u,-16.6%,8.91µM*,u,-36.7%,-9.7%
C=C1[C@@H]2CC[C@H](C2)C1(C)C,x,x,x,x,x,-5.7%
C/C(=N\Nc1ccccc1)c1c(O)n(-c2ccccc2)c(=O)[nH]c1=O,119.6%,-0.2%,-4.2%,7.1%,4.0%,4.4%
Cc1cc(C(=O)Nc2ccccc2C)c2ccccc2n1,3.9%,4.7%,0.7%,8.9%,-1.0%,1.3%
O=C(CN1CCN(S(=O)(=O)c2cc(C(F)(F)F)ccc2Cl)CC1)N1CCc2ccccc2C1,-11.2%,-5.1%,39.8µM*,x,x,3.9%
SMILES,RE007 growth inh,SARS PLP yeast,Sm TGR block,LmPK inh,NS1 inh,Tb PYK inh
Cc1ccc2nc3c(nc2c1C)CCCC3,-12.2%,0.5%,-5.8%,0.3%,-4.0%,1.5%
CCCOc1ccc(N2C(=O)C3ON(c4ccccc4)C(CCC)C3C2=O)cc1 (stereo unspecified),u,-12.3%,22.4µM*,2.9%,15.7%,-10.5%
O=C1NC2CCCCN2C12CCN(CCCN1c3ccccc3CCc3ccc(Cl)cc31)CC2 (stereo unspecified),x,x,x,x,x,1.4%
O=C(NC1CCCC1)C(c1ccc(F)cc1)N(Cc1ccc(F)cc1)C(=O)CCl (stereo unspecified),8.3%,-19.6%,5.62µM*,-3.2%,7.3%,-14.0%
O=S(=O)(c1ccccc1)c1nc(-c2ccccc2)oc1NCc1cccnc1,9.5%,1.4%,-25.9%,0.6%,-43.3%,5.9%
O=C(c1ccccc1)[C@H]1[C@H](c2ccccc2[N+](=O)[O-])N1C1CCCCC1 (stereo partly specified),x,x,x,x,-21.9%,x
O=C(NCCc1ccc(Cl)cc1)c1ccc(CS(=O)Cc2ccccc2Cl)o1 (stereo unspecified),-17.5%,5.0%,31.6µM*!,-1.5%,1.1%,-0.6%
COc1ccc(CN2CCNC(=O)C2CC(=O)NCCCn2cccn2)cc1C (stereo unspecified),5.7%,2.0%,-12.3%,-7.4%,8.2%,-7.7%
O=C(Nc1nc2n(n1)C(c1ccc(F)cc1)C=C(c1ccccc1)N2)c1cccc([N+](=O)[O-])c1 (stereo unspecified),x,x,1.8%,x,x,-8.0%
COc1ccc(C(=O)Nc2sc3c(c2C(=O)NCc2ccco2)CCCC3)cc1OC,-5.4%,8.8%,-17.0%,15.9%,4.5%,5.0%
COc1cc(OC)c(OC)cc1CN1CCc2nc(N3CCN(C)CC3)ncc2C1,x,x,39.8µM*,x,x,-4.9%
N#CC(C#N)=Cc1cn(-c2ncc(C(F)(F)F)cc2Cl)c2ccccc12,-5.7%,-5.2%,7.08µM*,6.6%,0.9%,-7.3%
COc1ccc(-c2noc(CCC(=O)NCCN(C)Cc3ccccc3)n2)cc1,-5.1%,x,89.1µM*,1.6%,-0.4%,1.5%
COC(=O)c1ccccc1NC(=O)CS(=O)(=O)Cc1nc(-c2ccc(C)cc2)oc1C,-6.2%,5.1%,25.1µM*,10.7%,-3.2%,1.8%
Cn1c(=O)c2sccc2n2c(CCC(=O)Nc3ccc(F)cc3)nnc12,x,x,0.6%,x,x,1.4%
O=C(Nc1ccc2c(c1)N(C1CCCC1)C(=O)c1ccccc1S2)c1cccc(F)c1,x,x,9.1%,x,x,3.0%
COc1ccc(C2C(C(=O)/C=C/c3ccco3)=C(O)C(=O)N2CCN2CCOCC2)cc1OC (stereo unspecified),-3.9%,-2.7%,11.2µM*,3.5%[11.5 µM],x,3.1%
COc1ccccc1NC(=S)NC(=O)/C=C/c1ccco1,-17.2%,16.9%,17.8µM*,4.7%,9.1%,-9.9%
Cc1cccc2nc(COc3ccc(-c4ccccc4)cc3)cn12,x,-1.9%,16.0%,25.1µM*,-9.5%,x
CN(Cc1ccc(F)cc1)S(=O)(=O)c1nnc(NC(=O)c2ccc(F)cc2)s1,x,x,5.5%,x,x,-7.9%[15.4 µM]
O=C1NC(c2ccccc2)(C(F)(F)F)SC2=CCCCCN12 (stereo unspecified),-8.4%,17.6%,25.1µM*,-1.7%,-2.9%,-5.1%

# Assay outcomes from PubChem BioAssay.
